Screen size: about 1,500 compounds; about 460 (31%) were called active. Not shown: some 1% with an inconclusive outcome.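 How the source made its calls: active means curve reaches 40% activation over neutral controls at an AC40 no higher than the top valid tested concentration; inconclusive means no clear call, values can overlap the other calls; inactive means signal moving opposite to the expected increase, and the rest.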 Only a sample is shown. Potency and affinity values are given separately.
Assay: activators of glucose-dependent insulin secretion, dose response, cell-based, INS-1E, Gaussia luciferase, luminescence, cherry-pick, set 2 (AID 977607);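 further: 0% = median of the plate neutral control wells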
Conditions: INS-1E GLuc insulin secretion reporter, 2-3 h, stronger effect = higher value; at 35 µM, 100% = signal doubled over neutral wells unless noted

Max activation, inactive:
CCCn1c(O)c(N=NC(=O)c2cccnc2)c2cc(Br)ccc21 -23%
Cc1cc(=O)n(Cc2ccccc2)c2ccccc12 22.3%
COc1ccc(N/C=C/C(=O)c2ccc(Cl)cc2)cc1 -21.2% [at 0.42 µM, 100% = signal doubled over neutral wells]
Cc1ccc(S(=O)(=O)Nc2nc(C)cc(NN)n2)cc1 -19.8% [at 0.015 µM, 100% = signal doubled over neutral wells]
Cc1c(C)c2c(OCC(=O)O)cc3c(c2oc1=O)CCC(C)(C)O3 -24.4% [at 0.135 µM, 100% = signal doubled over neutral wells]
COc1cc2c(cc1OC)C(Cc1ccc(O)cc1)NCC2 (stereo not drawn) 24.7% [at 0.0016 µM, 100% = signal doubled over neutral wells]
COc1cc2c(cc1OC)C(Cc1ccc(O)cc1)N(C)CC2 (stereo not drawn) -15.9% [at 0.0016 µM, 100% = signal doubled over neutral wells]
O=C(NCCC1CCCCN1S(=O)(=O)c1ccc(F)cc1)C(=O)NCc1cccnc1 (stereo not drawn) -23.5% [at 1.2 µM, 100% = signal doubled over neutral wells]
COc1ccc2oc(-c3ccncc3)cc(=O)c2c1 16.4%
COc1ccc(C(=O)Cc2cc3cccc(OC)c3oc2=O)cc1 -21.5% [at 0.0016 µM, 100% = signal doubled over neutral wells]
COc1ccc2oc(=O)c(C(=O)NCc3ccccn3)cc2c1 -9.33% [at 1.2 µM, 100% = signal doubled over neutral wells]
O=C(NCc1ccccn1)c1ccccc1OCc1ccc(Cl)cc1Cl -25.4%
COc1ccc(Cc2nnc(-c3ccccc3)o2)cc1 24.7% [at 0.42 µM, 100% = signal doubled over neutral wells]
COc1cc(CN(C)c2ccc(S(=O)(=O)N3CCCC3)cn2)ccc1OC(F)F -33.3% [at 11 µM, 100% = signal doubled over neutral wells]
CCN1CCN(CC(=O)Nc2ccc(C(C)=O)cc2)CC1 -17% [at 1.2 µM, 100% = signal doubled over neutral wells]
COc1ccc(C(=O)/C=C2/c3ccccc3CC(C)(C)N2C)cc1OC -35.3% [at 1.2 µM, 100% = signal doubled over neutral wells]
O=C(NC(=S)Nc1cccc2[nH]ncc12)c1ccccc1 -16.1% [at 1.2 µM, 100% = signal doubled over neutral wells]
COc1ccc(C(=O)c2sc(Nc3ccccc3)nc2N)cc1OC 39.1% [at 3.8 µM, 100% = signal doubled over neutral wells]
CC(C)COC(=O)N1C[C@H](O)C[C@H]1C(=O)Nc1ccc(Cl)cc1 -12.6% [at 0.015 µM, 100% = signal doubled over neutral wells]
Cc1ccc(-c2nc3c(=O)n(C)c4ccccc4c3o2)cc1 27.7% [at 0.42 µM, 100% = signal doubled over neutral wells]
O=C(Nc1ccc2oc(-c3cccnc3)nc2c1)c1ccc2c(c1)OCCO2 21%
O=C(Nc1ccc(NC(=O)c2cccs2)cc1)c1ccc2c(c1)OCO2 -18.9% [at 3.8 µM, 100% = signal doubled over neutral wells]
CN1CCCCCC1C(=O)N1CCC(N2CCC(C(=O)N3CCOCC3)CC2)CC1 (stereo not drawn) -16.3%
CCOC(=O)c1ccc(S(=O)(=O)N2CCC(C(=O)Nc3nnc(C)o3)CC2)cc1 -12.8% [at 0.0016 µM, 100% = signal doubled over neutral wells]
O=C(Nc1nnc(-c2ccc(F)cc2)s1)C1CCN(S(=O)(=O)c2ccc(Cl)cc2)CC1 18.7%
COc1ccccc1N(CC(=O)NCC1CCCO1)C(=O)CNS(=O)(=O)c1ccc(Cl)cc1 (stereo not drawn) -20% [at 0.42 µM, 100% = signal doubled over neutral wells]
Fc1ccccc1-c1nnc2ccc3ccccc3n12 -19.8% [at 0.135 µM, 100% = signal doubled over neutral wells]
C[C@@H]1CN([C@H](C)CO)C(=O)CCCn2nncc2CO[C@H]1CN(C)C(=O)Nc1ccnc(N2CCOCC2)c1 -14% [at 0.015 µM, 100% = signal doubled over neutral wells]
COc1ccc(NC(=O)C2(c3ccc(NC(=O)c4ccc(OC)cc4)cc3)CCCC2)cc1 -18.4% [at 0.005 µM, 100% = signal doubled over neutral wells]
COc1ccc(C(=O)Nc2ccccc2C(=O)NCC2CCCO2)cc1 (stereo not drawn) 6.34%
COc1ccc(CCN2CC(=O)NC(=O)C2)cc1OC -13.9% [at 3.8 µM, 100% = signal doubled over neutral wells]
CCN(c1ccccc1)c1nc(Cl)nc2c1cnn2C 28.8%
COCc1ccc(C(=O)NC2CCSc3ccccc32)cc1 (stereo not drawn) -17.7%
COc1ccc(-c2ccc(=O)n(CC(=O)NC3CCc4ccccc43)n2)cc1OC (stereo not drawn) 20.7% [at 11 µM, 100% = signal doubled over neutral wells]
CCCc1cc(=O)oc2cc(C)cc(OCC(=O)Nc3ccc(S(N)(=O)=O)cc3)c12 24.1% [at 1.2 µM, 100% = signal doubled over neutral wells]
Cn1c(=O)c(=O)n(C)c2cc(S(=O)(=O)N3CCN(c4ccc(F)cc4)CC3)ccc21 -17.9% [at 0.046 µM, 100% = signal doubled over neutral wells]
CSc1ccc2nnc(-c3cccc(F)c3)n2n1 16.4%
COc1cccc(-c2cc(C(F)(F)F)nc(-n3cncn3)n2)c1 -20.7%
CC(C)CC#Cc1ccc([C@H]2[C@H]3CN(C(=O)c4cnccn4)CC(=O)N3[C@H]2CO)cc1 35.4% [at 0.015 µM, 100% = signal doubled over neutral wells]
CCN(Cc1ccncc1)C(=O)c1cccc(S(=O)(=O)N2CCCCC2)c1 -18% [at 1.2 µM, 100% = signal doubled over neutral wells]
COc1ccccc1CNC(=O)CCS(=O)(=O)Cc1ccc(C)cc1 -17.3%
Cc1ccc(NC2c3ncccc3C(=O)N2C2CCCCC2)cc1 (stereo not drawn) 28.1%
COc1ccc(-c2nnc(-c3cccs3)o2)cc1OC 29.4%
COc1ccc(C2=Nn3c(nnc3-c3ccccc3OC)SC2)cc1OC1CCOC1 (stereo not drawn) 43.3% [at 1.2 µM, 100% = signal doubled over neutral wells]
COc1ccc(C(O)c2nccc3cc(OC)c(OC)cc23)cc1OC (stereo not drawn) 44.3% [at 3.8 µM, 100% = signal doubled over neutral wells]
COc1ccc(C2=Nn3c(nnc3-c3ccccc3OC)SC2)cc1OCC1CC1 -35.7%
COc1ccc(CO/N=C/c2c(C)[nH]c(=O)[nH]c2=O)cc1 16.7%
COC(=O)C1C(=O)NC(SC)=C(C#N)C1c1ccccc1 (stereo not drawn) -22.6% [at 0.015 µM, 100% = signal doubled over neutral wells]
O=C1N(c2ccccc2)c2ccccc2[C@]12C[C@H](O)CO2 -20.7% [at 0.135 µM, 100% = signal doubled over neutral wells]
O=C(COc1ccc(Cl)cc1)NCCS(=O)(=O)N1CCN(c2ccccc2F)CC1 -18.1% [at 0.135 µM, 100% = signal doubled over neutral wells]
COc1ccc(OC)c(C2=Nn3c(nnc3-c3ccncc3)SC2)c1 12.7%
C[C@@H]1O[C@H](C2CCCC2)CC2=C1C(=O)OC(C)(C)O2 18% [at 1.2 µM, 100% = signal doubled over neutral wells]
CC[C@@H]1CC2=C(C(=O)OC(C)(C)O2)[C@H](c2ccc(F)cc2)O1 23.8% [at 3.8 µM, 100% = signal doubled over neutral wells]
C=CCNc1nc(Cl)nc(Nc2ccc(OC)cc2)n1 50.7%
CCOc1cc(/C=C(\CC(=O)O)c2nc3ccccc3s2)ccc1OC -15% [at 0.005 µM, 100% = signal doubled over neutral wells]
c1ccc(-c2ccccc2OCCN2CCCCC2)cc1 -15.6% [at 0.015 µM, 100% = signal doubled over neutral wells]
C/C=C1\COC(C(=O)NCc2ccccc2)(C(F)(F)F)C=C1C=C1CCCCC1 (stereo not drawn) -27% [at 11 µM, 100% = signal doubled over neutral wells]
COc1cc(OC)c2c(-c3ccccc3)cc(C3CCCCC3)nc2c1 -18.2% [at 0.046 µM, 100% = signal doubled over neutral wells]

Source: PubChem BioAssay AID977607 (Broad Institute, 2014)
